Laboratory results from article PMC4336329 (PLoS ONE, 2015).
In all, about 310,000 compounds went through this assay and about 14,000 (4.5%) showed an effect of 50% or more. Effects have a minus sign here. What follows is part of a selection rich in strong results, with near analogues and random picks from the rest.

The molecules below were run against human ether-à-go-go-related gene (hERG) potassium channel (human, UniProt Q12809) (assay: primary screen, population patch clamp on CHO cells stably expressing hERG; higher = less effect of the substance).
Chain of human ether-à-go-go-related gene (hERG) potassium channel (Q12809 whole entry, looked up): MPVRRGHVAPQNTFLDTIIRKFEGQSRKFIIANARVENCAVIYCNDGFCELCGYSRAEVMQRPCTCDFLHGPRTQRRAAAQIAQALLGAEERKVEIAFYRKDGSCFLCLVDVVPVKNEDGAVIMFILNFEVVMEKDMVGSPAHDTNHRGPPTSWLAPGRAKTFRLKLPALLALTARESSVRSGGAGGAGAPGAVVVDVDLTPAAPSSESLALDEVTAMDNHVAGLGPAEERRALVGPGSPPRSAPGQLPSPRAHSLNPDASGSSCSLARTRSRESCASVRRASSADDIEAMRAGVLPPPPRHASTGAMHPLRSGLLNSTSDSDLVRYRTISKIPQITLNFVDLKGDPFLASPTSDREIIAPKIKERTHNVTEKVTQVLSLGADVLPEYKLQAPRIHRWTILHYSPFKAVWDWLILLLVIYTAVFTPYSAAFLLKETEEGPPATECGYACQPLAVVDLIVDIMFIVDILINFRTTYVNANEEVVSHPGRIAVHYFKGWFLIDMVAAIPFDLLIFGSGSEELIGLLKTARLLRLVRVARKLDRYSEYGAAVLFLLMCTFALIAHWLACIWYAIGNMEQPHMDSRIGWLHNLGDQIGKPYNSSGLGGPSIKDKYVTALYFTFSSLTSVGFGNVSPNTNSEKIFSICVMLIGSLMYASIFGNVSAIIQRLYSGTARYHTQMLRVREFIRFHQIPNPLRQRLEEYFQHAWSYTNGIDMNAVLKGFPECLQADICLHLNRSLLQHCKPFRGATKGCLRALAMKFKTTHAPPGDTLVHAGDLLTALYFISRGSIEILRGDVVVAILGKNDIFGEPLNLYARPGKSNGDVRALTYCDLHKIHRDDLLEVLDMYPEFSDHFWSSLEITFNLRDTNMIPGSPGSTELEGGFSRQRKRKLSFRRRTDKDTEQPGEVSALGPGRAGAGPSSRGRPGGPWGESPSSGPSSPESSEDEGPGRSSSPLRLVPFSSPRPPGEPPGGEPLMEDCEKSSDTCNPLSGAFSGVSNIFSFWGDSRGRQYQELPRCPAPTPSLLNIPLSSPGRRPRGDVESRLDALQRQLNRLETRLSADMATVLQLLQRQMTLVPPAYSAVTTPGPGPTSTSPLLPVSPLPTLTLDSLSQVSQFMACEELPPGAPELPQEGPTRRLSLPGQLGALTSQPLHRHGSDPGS
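Note: peak tail current of the secondary pulse compared with the same well before compound.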

Compound	hERG current change (%, negative = inhibition) at 10uM [%]
Cc1ccccc1N1CCN(C2CCCN(C(=O)CCC3(C)CC3)C2)CC1 (stereo not drawn)	-48.6
Nc1ccccc1C(=O)NC1CCCCNC1=O (stereo not drawn)	26.2
O=C(Nc1ccc(C(=O)N2CCCC2)cc1)c1ccccc1F	-4.82
COc1cc2nc(N(CCCN(C)C)C(=O)c3ccc(C(=O)c4ccccc4)cc3)sc2cc1OC.Cl	-70.4
Cc1ccccc1CN(C)CCc1ccccn1.O=C(O)C(=O)O	-7.25
O=C(/C=C/c1ccccc1[N+](=O)[O-])NCC1CCCO1 (stereo not drawn)	-3.47
CCCCC1=CC2=CC(=O)C(C)(OC(=O)CC)C(=O)C2=CN1Cc1ccc(OC)cc1 (stereo not drawn)	-55.1
O=C1c2ccccc2C(=O)N1CCCc1nc2ccccc2c(=O)n1-c1cccnc1	-39.7
O=C(C[n+]1cccc2ccccc21)c1ccc(Br)cc1.[Br-]	-45.1
Cc1ccc(N(CC2=NCCN2)c2cccc(O)c2)cc1.Cl	-58.3
CCC(=O)Oc1ccc2c(C)cc(=O)oc2c1C	0.0333
COc1ccc(CN2C3CCC2CC(NC(=O)c2cccc(F)c2)C3)cc1 (stereo not drawn)	-75.2
COc1ccc(Cc2nnc(NC(=O)c3ccc(Cl)c([N+](=O)[O-])c3)s2)cc1	15
CCOC(=O)C1=C(C)N(C)C(=S)NC1c1cc(OC)ccc1OC (stereo not drawn)	3.73
CCOc1ccc(-n2c(=O)c3c4c(sc3n(CC(=O)NCCCOC)c2=O)CCCCC4)cc1	-1.22
CN1C(c2ccc(F)cc2)=CS/C1=C(\C#N)c1nnc2n1-c1ccccc1SC2	-45.5
COc1ccc(CN2C3CCCC2CC(NC(=O)c2cccc(F)c2)C3)cc1 (stereo not drawn)	-82
Cc1cccc(S(=O)(=O)N2CCC(CO)(Cc3ccccc3)CC2)c1	-2.74
COc1cc(Cl)c(C)cc1NC(=O)CN1CCN(C(=O)C2CC2)CC1	-59.6
CC(=O)N1CCN(c2ccc(NC(=O)c3cc4ccccc4o3)cc2)CC1	-24.5
Cc1ccc(NNC(=O)c2ccno2)c(C)c1	11.1
CCN1/C(=C/c2ccc3cc(C)ccc3[n+]2CC)Sc2ccc3sccc3c21.[I-]	-44.5
O=c1ccc2ccccc2n1Cc1cccc(F)c1	9.61
CCOC(=O)c1ccc(NC(=O)NCCN2CCCCC2)cc1	-31.6
CCCCNS(=O)(=O)c1ccc(NC(=O)C2CCCO2)cc1 (stereo not drawn)	-8.88
O=[N+]([O-])c1cccc(-c2ccc(C(=S)N3CCN(c4ccc(F)cc4)CC3)o2)c1	2.61

Compound	hERG current change (%, negative = inhibition) at 10uM [%]
CC(CCc1ccco1)NC(=O)c1cc2c(-c3ccccc3F)nn(C)c2s1 (stereo not drawn)	-5.86
CN(C)/C=N/c1c(C(=O)NCc2ccccc2)nnn1Cc1ccccc1	-12.2
Cc1cc(C)n2cc(CSc3ccccn3)nc2n1	13.6
COc1ccc(C(=O)/C=C/Nc2ccccn2)cc1	2.01
O=C(Nc1ccc(S(=O)(=O)Nc2ncccn2)cc1)c1cccc(S(=O)(=O)N2CCCC2)c1	-4.1
CCOc1ccc(NC(=O)N2CCC(n3nnc4ccccc43)CC2)cc1	-15.4
COc1ccc2c(c1)c(CC(=O)O)c(C)n2C(=O)c1ccc(Cl)cc1	6.45
O=C(Cn1c2ccccc2c2nc3n(c(=O)c21)CCS3)Nc1ccccc1C(F)(F)F	15.1
COc1ccc(CNC(=O)C2CCCN(Cc3nc(-c4cccc(C)c4)oc3C)C2)cc1 (stereo not drawn)	-63.8
COc1ccc2nc(C)cc(N3CCN(S(=O)(=O)c4ccccc4F)CC3)c2c1	-75.9
CCn1c(SCC(=O)Nc2nc3c(s2)CCCC3)nnc1-c1ccccc1	-56.2
CCN1CCN(CCOc2ccccc2-c2ccccc2)CC1.O=C(O)C(=O)O	-32.9
O=C(Nc1ccc(F)cc1F)N1CCN(c2ncccn2)CC1	-8.77
CCCn1c(N2CCN(C(=O)/C=C/C(=O)O)CC2)nc2ccccc21	9.76
COc1cccc(-n2nnc(S(=O)(=O)c3ccc(C)cc3)c2N)c1	10.5
CC(C)N(Cc1nc(-c2ccc(Cl)cc2)no1)C(=O)c1cccs1	-8.63
O=c1c2ccccc2nc(/C=C/c2ccco2)n1-c1ccccc1O	-13.3
CCOc1ccc(C(=O)NC2CCN(CC(=O)NCc3ccccc3)CC2)cc1	-29.3
O=C(CSc1ncnc2c1cnn2-c1ccc(F)cc1)NCC1CCCO1 (stereo not drawn)	13.7
O=C(COc1ccc2c(c1)CCC2)N1CCN(c2ccc(F)cc2)CC1	-2.53
OCC1(Cc2ccccc2)CCN(CCCC2CCCC2)CC1	-76.8
Cc1[nH][nH]c(=O)c1N=Nc1ccc(Cl)cc1	2.19
CC(C)CC(=O)Nc1nnc(S(=O)(=O)N2CCCCCC2)s1	-15
O=C(Nc1ccc2c(c1)OCO2)c1cc(-c2ccccc2Cl)on1	15.3
COc1ccc(NC(=S)NN(C)C(=S)Nc2ccc(OC)cc2)cc1	26.1
